An excerpt weighted towards active compounds, which were near 2.4% of everything screened.
Wnt act: Wnt/beta-catenin pathway activation | Wnt/beta-catenin reporter cell assay, activator, plate reader | activation, % at 9.35 µM | hit rate 1.2% among 300,000 | AID 743398; in the data active = activation above about 30%, passing the limit was not always enough; inconclusive = no clear call, values can overlap the other calls;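 also: 0% = neutral control wells and 100% = positive control wells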
Dyrk1A ADPGlo: inhibitors of rat Dyrk1A kinase. ADP-Glo luminescence, NFATc1 peptide. inhibition, % at 12.5 µM. hit rate 0.43% among 310,000;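 also: plate controls were vehicle with enzyme for no effect and no enzyme for full effect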
NSD2 inh: NSD2 (human) methyltransferase inhibition | AID 743445 | hit rate 0.54% among 310,000 | NSD2 peptide methylation, AlphaScreen, 120 min | O96028 | inhibition, % at 12.5 µM
Target sequence (O96028 whole entry, looked up): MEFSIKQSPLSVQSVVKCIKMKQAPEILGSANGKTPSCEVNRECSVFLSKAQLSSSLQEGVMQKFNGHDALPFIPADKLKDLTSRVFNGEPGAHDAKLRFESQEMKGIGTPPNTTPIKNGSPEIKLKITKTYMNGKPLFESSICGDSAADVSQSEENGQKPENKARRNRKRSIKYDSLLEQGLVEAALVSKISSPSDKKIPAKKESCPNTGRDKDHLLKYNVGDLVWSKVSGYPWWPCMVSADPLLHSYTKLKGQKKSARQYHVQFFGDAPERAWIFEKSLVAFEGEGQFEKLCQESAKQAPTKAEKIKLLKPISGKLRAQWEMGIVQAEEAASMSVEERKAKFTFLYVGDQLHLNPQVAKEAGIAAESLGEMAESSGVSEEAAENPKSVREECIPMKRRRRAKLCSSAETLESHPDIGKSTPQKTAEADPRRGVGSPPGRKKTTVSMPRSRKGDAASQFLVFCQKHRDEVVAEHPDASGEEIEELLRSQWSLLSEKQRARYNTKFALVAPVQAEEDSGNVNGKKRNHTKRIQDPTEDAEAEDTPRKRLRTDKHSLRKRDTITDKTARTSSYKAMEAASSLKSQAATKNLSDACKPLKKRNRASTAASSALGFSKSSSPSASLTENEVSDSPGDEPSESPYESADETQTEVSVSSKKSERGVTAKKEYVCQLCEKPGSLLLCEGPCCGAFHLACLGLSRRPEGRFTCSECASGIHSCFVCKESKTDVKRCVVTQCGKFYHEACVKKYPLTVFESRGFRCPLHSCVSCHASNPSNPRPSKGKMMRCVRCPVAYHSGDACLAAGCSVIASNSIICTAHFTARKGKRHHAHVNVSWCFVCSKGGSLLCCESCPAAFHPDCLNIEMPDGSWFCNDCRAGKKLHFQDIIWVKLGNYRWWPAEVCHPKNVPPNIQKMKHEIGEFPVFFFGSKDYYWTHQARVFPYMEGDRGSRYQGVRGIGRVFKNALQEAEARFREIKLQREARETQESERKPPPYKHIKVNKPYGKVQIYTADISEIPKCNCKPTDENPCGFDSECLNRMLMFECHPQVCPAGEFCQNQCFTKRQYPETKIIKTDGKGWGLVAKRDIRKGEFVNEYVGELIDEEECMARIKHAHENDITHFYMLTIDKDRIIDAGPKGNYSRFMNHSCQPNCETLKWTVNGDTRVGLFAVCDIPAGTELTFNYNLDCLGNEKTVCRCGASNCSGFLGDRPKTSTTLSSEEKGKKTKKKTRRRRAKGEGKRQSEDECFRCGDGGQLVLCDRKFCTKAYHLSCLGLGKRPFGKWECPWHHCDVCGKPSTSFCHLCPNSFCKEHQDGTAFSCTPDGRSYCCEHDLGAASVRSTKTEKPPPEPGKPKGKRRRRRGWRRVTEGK
miR122 inh: blocks miR-122 activity in Huh7 sensor cells. Huh7 miR-122 Renilla luciferase sensor, 48 h; neutral wells = 0, positive control = 100. activation (reporter increase), % at 12.5 µM. hit rate 0.3% among 340,000;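 active = mean replicate activation score at least 90 and every replicate individually at or above 90; inconclusive = only one of the two criteria met; inactive = neither criterion met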;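 also: higher luciferase means less miR-122 activity so hits act as miR-122 inhibitors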
INS-1E GSIS act: GLuc luminescence reporter in INS-1E cells, primary screen for activators of glucose-dependent secretion of insulin | INS-1E GLuc reporter insulin secretion, 2-3 h | activation, % at 16.6 µM | hit rate 0.61% among 370,000;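 active = lowest replicate activation of at least 40%, so every replicate reaches that level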;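 also: 0% = median of neutral control wells and 100% = median of IBMX positive control wells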
MITF TRPM1 HTS: activators of MITF-driven TRPM1 promoter activity in SK-MEL-5 cells | SK-MEL-5 TRPM1-promoter luciferase, 24 h; % of positive control, neutral wells = 0 | activation, % at 12.5 µM | hit rate 0.75% among 300,000;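 active = mean activation of at least 80% with every replicate also reaching 80%; inconclusive = mean reaches 80% but some replicate falls short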;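 also: 0% = neutral control wells and 100% = parthenolide positive control wells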
* marks the source's active call; other numbers are inactive results; [ ] = dose if it differs, or a comment. Rule as the data show it, unless noted: active = inhibition above about 50%; inactive = the rest.

What do the screens show for `CC1(Cc2cc(Cl)ccc2C(F)(F)F)C(=O)Nc2cc(F)ccc21` (stereo not drawn)?
miR122 inh: 7

What do the screens show for `CN(C)c1ccc(N=Cc2nc(-c3ccccc3)oc2OC(=O)c2ccccc2)cc1`?
Wnt act: 35*; Dyrk1A ADPGlo: 2; NSD2 inh: 13; INS-1E GSIS act: -5; MITF TRPM1 HTS: 12

How did CCN(CC)S(=O)(=O)c1cc(NS(=O)(=O)c2c(Cl)cccc2Cl)ccc1C do in these assays?
Wnt act: -2; Dyrk1A ADPGlo: -1; NSD2 inh: -1; INS-1E GSIS act: -15; MITF TRPM1 HTS: 24

Results for CCCNC(=O)[C@@H]1N[C@@H]2c3ccc(C4=CCCCC4)c(=O)n3C[C@@H]2[C@H]1CO ?
miR122 inh: -4[16.7 µM]; INS-1E GSIS act: -8

Results for CN1C(=O)c2cc(NC(=O)c3cccc(Cl)c3)ccc2OC[C@@H]2O[C@@H](CC(=O)NC3CCCCC3)CC[C@H]21 ?
miR122 inh: -12[16.7 µM]; INS-1E GSIS act: 2

Results for O=C(c1cc(COc2c(F)cccc2F)on1)N1C[C@H]2CC[C@H]1C2 ?
Wnt act: 34*; Dyrk1A ADPGlo: -7; NSD2 inh: -3; miR122 inh: -4; INS-1E GSIS act: 3; MITF TRPM1 HTS: 71

Results for Cc1ccccc1-c1ccc2c(c1)O[C@H](CN(C)CC1CC1)[C@H](C)CN([C@@H](C)CO)S2(=O)=O ?
miR122 inh: 7[16.7 µM]; INS-1E GSIS act: 14

Results for C[C@@H]1CN([C@H](C)CO)S(=O)(=O)c2ccc(C#CC3(O)CCCC3)cc2O[C@H]1CN(C)C(=O)c1ccncc1 ?
miR122 inh: -3[16.7 µM]; INS-1E GSIS act: 7

Results for Cc1ccc(/C=C/C(=O)Nc2ccc(N(C)C)cc2)o1 ?
Dyrk1A ADPGlo: -6; NSD2 inh: 14; miR122 inh: -2; INS-1E GSIS act: 7; MITF TRPM1 HTS: 115*

How did COc1cc(NS(=O)(=O)c2ccc(OC)c(C)c2C)c(OC)cc1Cl do in these assays?
Dyrk1A ADPGlo: -3; NSD2 inh: -5; miR122 inh: 272*; MITF TRPM1 HTS: -25

Results for COc1ccc(/C=N/n2c(-c3n[nH]c4c3CCC4)n[nH]c2=S)cc1OC ?
Dyrk1A ADPGlo: -1; NSD2 inh: -1; miR122 inh: 2; INS-1E GSIS act: 45*; MITF TRPM1 HTS: -11

How did CCOc1ccc(OCCC(=O)N(CC)CC(=O)NCc2cccs2)cc1 do in these assays?
Wnt act: 3; Dyrk1A ADPGlo: 3; NSD2 inh: 3; miR122 inh: -3; INS-1E GSIS act: 41*; MITF TRPM1 HTS: 6

Results for COc1ccc(Cn2c(/C=C/c3ccccc3)nc3ccccc32)cc1 ?
Wnt act: 84*; Dyrk1A ADPGlo: 0; NSD2 inh: -3; miR122 inh: 27; MITF TRPM1 HTS: 87*

How did COc1c(S(=O)(=O)NCCN2CCOCC2)ccc(Cl)c1Cl do in these assays?
Dyrk1A ADPGlo: -11; NSD2 inh: 3; miR122 inh: 4; MITF TRPM1 HTS: 9

Results for C[C@H]1CN([C@@H](C)CO)C(=O)c2cc(NC(=O)Nc3ccc4c(c3)OCO4)ccc2O[C@H]1CN(C)Cc1ccc(-c2ccccc2)cc1 ?
miR122 inh: -10[16.7 µM]; INS-1E GSIS act: 1

What do the screens show for `Cc1cccc(NC(=O)c2ccc3c(c2)OCCO3)c1C`?
Wnt act: 6; Dyrk1A ADPGlo: 9; NSD2 inh: 12; miR122 inh: -5; INS-1E GSIS act: 24; MITF TRPM1 HTS: 113*

What do the screens show for `O=C(C[C@H]1CC[C@H]2[C@@H](COC[C@@H](O)CN2CC2CCOCC2)O1)NCC1CC1`?
miR122 inh: -2[16.7 µM]; INS-1E GSIS act: 6

How did CC1(C)Cc2c(c(N3CCOCC3)nc3sc(C(=O)Nc4ccccc4)c(N)c23)CO1 do in these assays?
Wnt act: 34*; Dyrk1A ADPGlo: 1; NSD2 inh: 10; INS-1E GSIS act: -5; MITF TRPM1 HTS: 11

How did Cc1cccc(/C=N/N2CCN(c3ccccc3)CC2)c1 do in these assays?
Wnt act: 20; Dyrk1A ADPGlo: 22; NSD2 inh: 2; miR122 inh: -3; INS-1E GSIS act: -15; MITF TRPM1 HTS: 100*

Results for O=C(Nc1ccc(N2CCCC2)cc1)c1ccc(Br)o1 ?
miR122 inh: -2; MITF TRPM1 HTS: 84*

Assay outcomes deposited in PubChem BioAssay by Broad Institute.
